We go through eleven compounds from PubChem BioAssay (NCATS).

The target in assay [1] is Alpha-galactosidase A (Homo sapiens) (UniProt P06280). Description: Counterscreen for Glucocerebrosidase Inhibitors: qHTS Assay for Human alpha-Galactosidase at pH 4.5 (AID 992). Also: 0% is about no effect. In outline: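 Concentration-response curves (0.7 nM to 77 uM final) were modeled with the Hill equation to give AC50. Reactions: 2 nM enzyme, 80 uM fluorogenic alpha-galactoside, pH 4.5 citric acid buffer, 20 min, room temperature.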
Alpha-galactosidase A (Homo sapiens), sequence (P06280 whole entry, looked up): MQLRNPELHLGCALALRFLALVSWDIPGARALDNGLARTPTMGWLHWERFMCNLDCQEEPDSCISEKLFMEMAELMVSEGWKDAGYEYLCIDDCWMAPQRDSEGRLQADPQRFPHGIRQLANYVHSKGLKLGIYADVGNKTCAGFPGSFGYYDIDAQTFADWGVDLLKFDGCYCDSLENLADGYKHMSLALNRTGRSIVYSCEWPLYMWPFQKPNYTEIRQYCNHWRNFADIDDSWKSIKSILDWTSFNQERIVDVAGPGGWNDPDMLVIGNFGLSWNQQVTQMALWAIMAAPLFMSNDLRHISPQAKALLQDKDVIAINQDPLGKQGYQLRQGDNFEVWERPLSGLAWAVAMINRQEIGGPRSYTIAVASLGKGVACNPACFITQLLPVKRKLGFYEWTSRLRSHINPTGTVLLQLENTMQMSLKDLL

The target in assay [2] is alpha-glucosidase (Oryza sativa, rice) (UniProt Q653V4). Description: Counterscreen for Glucocerebrosidase Inhibitors: qHTS Assay for Rice alpha-Glucosidase at pH 5.0 (AID 997).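 Also: 0% = full activity with enzyme and -100% = basal without enzyme.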 In a few lines:
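Rice alpha-glucosidase (4 nM final) with 400 uM 4-methylumbelliferyl-alpha-D-glucopyranoside in citrate buffer pH 5.0, 20 min at room temperature, stopped at pH 10; fluorescence 365/440 nm, compounds 0.7 nM–77 uM, AC50 from Hill fits.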

Assay [3] can be described thus: qHTS Assay for Lipid Storage Modulators (AID 1519; calls by dose curve; as to activity change, negative = inhibition: % is scaled to controls: 0 for no effect and ±100 for the full control effect). The conditions noted are these: Drosophila S3 cells, BODIPY lipid droplet/cell ratio, laser cytometry, cells loaded with oleic acid. In outline:
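Cells seeded at 5,000 per well were treated with compounds over a concentration series and loaded with oleic acid (400 uM, as added). Lipid droplet fluorescence (488 nm excitation, 500-530 nm channel) was read by laser-scanning cytometry and normalized to 20 uM Triacsin C.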

For assay [4], the target named is DNA repair nuclease/redox regulator APEX1 (Homo sapiens) (UniProt P27695). Kind of assay: qHTS Validation Assay for Inhibitors of the Human Apurinic/apyrimidinic Endonuclease 1 (APE1) (AID 1705;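 also: TAMRA fluorescence gain over two minutes as APE1 cuts a quenched THF abasic duplex; % is scaled to controls: 0 for no effect and ±100 for the full control effect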). In outline:
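Activity read as rising fluorescence (598 nm emission, 525 nm excitation) from incision of a TAMRA/BHQ-2 duplex carrying a THF abasic site (50 nM). Compound and enzyme sat 15 min at RT before substrate start; signal change between first and third 60-s reads.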

Assay [5] can be described thus: Counterscreen for APE1 Inhibitors: Fluorescent Dye Displacement Validation Assay (AID 1707).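 Also: plate controls were ThO with dsDNA and no compound for no effect and ThO without dsDNA for full effect.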 In a few lines: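 Assay buffer: Tris-HCl pH7.5 with 50mM NaCl, 2 mM MgCl2, 0.01% Tween-20. Dye 250 nM, duplex 50 nM final. Readout: decrease in ThO endpoint fluorescence, 480 nm excitation, 540 nm emission.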
A short description of assay [6]: qHTS for differential inhibitors of proliferation of Plasmodium falciparum line 7G8 (AID 1815).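 Also: parasite growth measured after three days of incubation.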 Also: potency is read from the fitted curve at half-maximal effect.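 As to activity change, negative = inhibition: plate controls were vehicle wells for no effect and reference inhibitor wells for full effect.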
A short description of assay [7]: qHTS for differential inhibitors of proliferation of Plasmodium falciparum line GB4 (AID 1816).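 Also: parasite growth measured after 72 h incubation.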 Also: potency is read from the fitted curve at half-maximal effect.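 As to activity change, negative = inhibition: 0% = vehicle DMSO and -100% = reference inhibitor.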 The conditions noted are these: Potency: Plasmodium falciparum GB4 proliferation inhibition.
Assay [8] can be described thus: qHTS for differential inhibitors of proliferation of Plasmodium falciparum line 3D7 (AID 1876). Also: potency is read from the fitted curve at half-maximal effect.
Assay [9] can be described thus: qHTS for differential inhibitors of proliferation of Plasmodium falciparum line D10 (AID 1877).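 Also: parasites grown with compound for 72 h before DNA staining.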 Also: potency is read from the fitted curve at half-maximal effect.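 As to activity change, negative = inhibition: plate controls were vehicle wells for no effect and reference inhibitor wells for full effect.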
A short description of assay [10]: qHTS for differential inhibitors of proliferation of Plasmodium falciparum line W2 (AID 1883).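 Also: parasites grown with compound for 72 h before lysis and staining.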 Also: potency is read from the fitted curve at half-maximal effect.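 As to activity change, negative = inhibition: 0% = vehicle wells and -100% = control inhibitor wells.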 To be noted: Potency: Plasmodium falciparum W2 proliferation inhibition.
Assay [11] can be described thus: qHTS for differential inhibitors of proliferation of Plasmodium falciparum line HB3 (AID 1886).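 Also: parasites grown with compound for 72 h before SYBR Green readout.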 Also: potency is read from the fitted curve at half-maximal effect.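 As to activity change, negative = inhibition: plate controls were vehicle for no effect and reference inhibitor for full effect.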 To be noted: Potency: Plasmodium falciparum HB3 proliferation inhibition.
For assay [12], the target named is Ferritin light chain (Equus caballus) (UniProt P02791). Kind of assay: qHTS Validation Assay for Identification of Novel General Anesthetics (AID 2323). Also: % is scaled to controls: 0 for no effect and ±100 for the full control effect. In outline: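 Competitive displacement of the profluorescent anesthetic 1-AMA (50% saturated, PBS) from 10 uM apoferritin, 10 min, room temperature. Activity is normalized 380/535 nm fluorescence; concentration-response fitted with a four-parameter Hill equation.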
Ferritin light chain (Equus caballus), sequence (P02791 2-175 limits assumed): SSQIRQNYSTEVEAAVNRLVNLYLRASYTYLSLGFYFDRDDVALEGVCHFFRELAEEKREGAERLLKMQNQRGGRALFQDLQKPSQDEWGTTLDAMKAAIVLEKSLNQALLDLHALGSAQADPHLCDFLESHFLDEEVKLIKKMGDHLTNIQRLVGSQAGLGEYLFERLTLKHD

The target in assay [13] is ATP-dependent DNA helicase Q1 (Homo sapiens) (UniProt P46063). Description: qHTS Validation Assay for Inhibitors of RecQ-Like Dna Helicase 1 (RECQ1) (AID 2353).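 Also: plate controls were DMSO vehicle for no effect and enzyme-free control for full effect.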 In outline:
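50 nM RECQ1T1 preincubated 15 min with compound in Tris pH 8.0 buffer with MgCl2, DTT, Tween-20 and 2.5 ug/ml poly(dI-dC); started with 200 nM TAMRA/BHQ-2 forked duplex and 2 mM ATP. Unwinding read as fluorescence (525/598 nm), two reads 2 h apart.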

The mark [14] stands for this setting: measured here: cell count channel max response.
Where [15] appears, read: measured here: lipid channel max response.

Each structure is given as a SMILES string. Values joined by “and” are separate entries in the source; they are usually repeats but may differ in a detail not shown here. Equal values may be shown once. Results filed as inconclusive are left out. Active and inactive are the calls of the source. Unless noted, calls follow the shape of the dose curve; as a rule, active = well fitted curve in the direction sought with a large enough effect; inconclusive = small, poorly fitted or top-dose-only effect, or another doubt; inactive = no such curve, though single readings can be large; an effect the other way counts as inactive or inconclusive.

DNA repair nuclease/redox regulator APEX1 (Homo sapiens), sequence (P27695 whole entry, looked up): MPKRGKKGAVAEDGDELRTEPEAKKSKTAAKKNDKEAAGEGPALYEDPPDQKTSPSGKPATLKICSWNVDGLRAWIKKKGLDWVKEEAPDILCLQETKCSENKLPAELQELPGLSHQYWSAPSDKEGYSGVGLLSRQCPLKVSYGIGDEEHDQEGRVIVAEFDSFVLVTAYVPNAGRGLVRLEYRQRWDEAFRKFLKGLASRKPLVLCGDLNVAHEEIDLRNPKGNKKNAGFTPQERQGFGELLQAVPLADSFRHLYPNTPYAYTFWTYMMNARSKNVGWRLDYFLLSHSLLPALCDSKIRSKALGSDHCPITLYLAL
ATP-dependent DNA helicase Q1 (Homo sapiens), sequence (P46063 whole entry, looked up): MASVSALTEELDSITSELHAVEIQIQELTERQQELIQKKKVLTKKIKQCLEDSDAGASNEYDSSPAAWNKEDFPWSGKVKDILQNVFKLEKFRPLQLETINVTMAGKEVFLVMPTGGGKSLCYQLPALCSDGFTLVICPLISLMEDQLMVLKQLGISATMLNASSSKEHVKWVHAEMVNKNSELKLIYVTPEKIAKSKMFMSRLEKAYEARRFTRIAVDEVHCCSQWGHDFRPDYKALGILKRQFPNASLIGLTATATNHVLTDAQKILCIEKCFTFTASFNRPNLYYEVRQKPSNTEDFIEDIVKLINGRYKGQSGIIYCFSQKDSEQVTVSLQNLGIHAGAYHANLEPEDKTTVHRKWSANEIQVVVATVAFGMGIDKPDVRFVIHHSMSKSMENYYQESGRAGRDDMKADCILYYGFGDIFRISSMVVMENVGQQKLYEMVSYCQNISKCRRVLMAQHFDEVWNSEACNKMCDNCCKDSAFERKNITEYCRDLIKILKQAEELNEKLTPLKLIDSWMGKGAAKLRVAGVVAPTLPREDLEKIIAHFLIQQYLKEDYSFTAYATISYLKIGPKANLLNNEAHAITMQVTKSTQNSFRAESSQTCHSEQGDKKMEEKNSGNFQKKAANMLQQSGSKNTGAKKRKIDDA

Turning to `OCCN1CCN(CCCN2c3ccccc3Sc3ccc(Cl)cc32)CC1`, the compound was classed as inactive in [1], in [2] and in assay [12]. Also, the activity change, negative = inhibition in assay [3] (at 25.7 µM (top of the series)) is -1.31% (inactive); in [3] (at 57.5 µM (top of the series)), 2.76% (inactive). The max response was -14.4% and -12.4% in [3] (setting [14]); -12.9% and -6.81% in [3] (setting [15]). In addition, the Potency entry in [4], in assay [5] and in [13] was “inactive” throughout. Moreover, the Potency in assay [6] was 3.55 µM (active); in assay [7], 4.47 µM (active); in assay [8], 2.82 µM (active); in [9], 8.91 µM (active); in assay [10], 2.51 µM (active); in [11], 5.01 µM (active).
As for `CN(C)CC[C@@H](c1ccc(Cl)cc1)c1ccccn1`, the activity change, negative = inhibition in [3] (at 57.5 µM (top of the series)) was -0.0513% (inactive). Also, the max response in assay [3] (setting [14]) worked out at 35.1%; in assay [3] (setting [15]) it was 34.2%. Also, the Potency result in [4], in assay [5], in assay [8], in [9], in assay [11] and in [13] was “inactive” in each case. The Potency in assay [6] was 2.51 µM (active); in [10], 1 µM (active). Moreover, the outcome in assay [12] was inactive.
Consider `Nc1ccc(S(=O)(=O)NC(=O)c2ccccc2)cc1`, for which the activity change, negative = inhibition in assay [3] (at 25.7 µM (top of the series)) was 2.01% (inactive); in assay [3] (at 57.5 µM (top of the series)), 8.83% (inactive). Besides, the max response in assay [3] (setting [14]) was -14.6% and 20.6%; in assay [3] (setting [15]), -13.2% and 26.2%.
On to `CC(C(O)c1ccc(O)cc1)N1CCC(Cc2ccccc2)CC1` (configuration not stated), for which, in [3] (at 57.5 µM (top of the series)), the activity change, negative = inhibition was 3.33% (inactive). Also, the figures for the max response in [3] (setting [14]) and in [3] (setting [15]) were 9.6% and 16%, respectively. The Potency result in assay [4], in [5] and in [13] was “inactive” in each case. In addition, the Potency in [6] was 7.08 µM (active); in [7], 3.98 µM (active); in [8] it was 4.47 µM (active); in assay [10], 2.82 µM (active); in [11], 5.01 µM (active). In addition, in assay [12], the result was inactive.
In the case of `c1ccc2c(CC3=NCCN3)cccc2c1`, the activity change, negative = inhibition in [3] (at 25.7 µM (top of the series)) was -0.324% (inactive); in assay [3] (at 57.5 µM (top of the series)) it was 4.27% (inactive). For the same compound, the max response in assay [3] (setting [14]) was -14.5% and 1.91%; in assay [3] (setting [15]) it was -13.5% and 9.6%.
Turning to `CCN(CC)C(C)CN1c2ccccc2Sc2ccccc21` (configuration not stated), in [3] (at 57.5 µM (top of the series)), the activity change, negative = inhibition was 2.47% (inactive). For the same compound, the results for the max response in assay [3] (setting [14]) and in [3] (setting [15]) were -20.9% and -15.4%, respectively.
`CN(C)CCOC(C)(c1ccccc1)c1ccccn1` (configuration not stated): in assay [3] (at 57.5 µM (top of the series)), the activity change, negative = inhibition was 3.29% (inactive). For the same compound, the max response in [3] (setting [14]) was -15.9%; in [3] (setting [15]), -9.47%. Besides, the Potency entry in [4], in [5], in [11] and in assay [13] was “inactive” each time. The Potency in [7] is 6.31 µM (active); in assay [10], 3.55 µM (active). The result in [12] was inactive.
On to `CCCCN1CCCC[C@H]1C(=O)Nc1c(C)cccc1C`, for which the activity change, negative = inhibition in [3] (at 25.7 µM (top of the series)) is -1.47% (inactive). In addition, the max response is 8.59% in [3] (setting [14]) and 9.64% in [3] (setting [15]).
Turning to `NS(=O)(=O)c1cc2c(cc1C(F)(F)F)NC(Cc1ccccc1)NS2(=O)=O` (configuration not stated), in assay [3] (at 57.5 µM (top of the series)), the activity change, negative = inhibition was 2.56% (inactive). Further, the max response in assay [3] (setting [14]) amounted to 6.37%; in [3] (setting [15]), 10.5%.
As to `CC1=C(CC(=O)O)c2cc(F)ccc2/C1=C\c1ccc(S(C)=O)cc1` (configuration not stated), the call in assay [2] was inactive. Further, the activity change, negative = inhibition in assay [3] (at 25.7 µM (top of the series)) was -0.955% (inactive). Moreover, the max response in assay [3] (setting [14]) was -8.73%; in assay [3] (setting [15]), -7.15%. In addition, the Potency entry in [4], in [5], in assay [6], in assay [7], in assay [8] and in [9] was “inactive” each time. Besides, the Potency result in assay [11] and in assay [13] was “inactive” throughout.
For the compound `C[C@](N)(Cc1ccc(O)cc1)C(=O)O`, the activity change, negative = inhibition in assay [3] (at 57.5 µM (top of the series)) is 2.05% (inactive). In addition, the max response in assay [3] (setting [14]) was 7.9%; in assay [3] (setting [15]), 13.3%. The Potency entry in [4], in assay [5], in assay [6], in [7], in assay [8] and in assay [9] was “inactive” in each case. Moreover, the Potency entry in [10], in [11] and in assay [13] was “inactive” each time. For the same compound, the compound was classed as inactive in [12].
